This is a sample that favours compounds with a hit; in the whole collection about 9.2% have one here.
SMN2 splice up: enhancers of SMN2 splice variant expression; Potency, µM (top dose mostly 46.1 µM), without a hit: top-dose activity change, positive = activation, usual class: activators; 2.8% of 210,000 active; HEK293 SMN2-luciferase splicing reporter, luminescence, 30-36 h; also: % of control where 0% means no effect; nearly all actives have a fitted effect of over 55% in size
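HEK293 cells carry an SMN2 minigene-luciferase reporter in which exon 7 inclusion puts luciferase in frame. Cells were seeded at 2000 cells/well, attached for 10-12 hours, then exposed to compounds for 30-36 hours at 37C before ONE-Glo luminescence.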
Rab9 prom act: activators of Rab9 promoter. Potency, µM (doses to about 9.22 µM), inactives show at the top dose activation, negative = inhibition, usual class: activators. 2.8% of 320,000 active. Huh7 Rab9 promoter-luciferase reporter, luminescence, 24 h; also: % of control where 0% means no effect; nearly all actives have a fitted effect of over 60% in size
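Quantitative HTS format; Huh7 Rab9-luciferase reporter cells (1500/well) receive compound 2 h post-plating, incubate 24 h at 37 °C, then get luciferase reagent for 10 min before luminescence reading.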
NPC1 prom act: activates the NPC1 promoter; Huh7 NPC1 promoter luciferase reporter, 24 h; Potency, µM (highest dose often 9.22 µM), for the others: at the highest dose activation, actives largely listed as activators; 2.4% of 320,000 active; AID 485313; also: % of control where 0% means no effect; nearly all actives have a fitted effect of over 60% in size
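Stable NPC1-promoter luciferase Huh7 line; cpd (DMSO) 24 h, 37 °C, 5% CO2; Amplite luciferase reagent 10 min RT; luminescence readout. qHTS format.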
FLuc counter: firefly luciferase modulation, counter-screen for miR-21 project; P08659; 6.9% of 360,000 active; Potency, µM (series often up to 57.5 µM), inactives show at the top dose activity change, negative = inhibition, actives largely listed as inhibitors; purified FLuc, Km substrates, luminescence inhibition;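 also: plate controls were vehicle for no effect and reference inhibitor for full effect; nearly all actives have a fitted effect of over 55% in size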
Target sequence (P08659 whole entry, looked up): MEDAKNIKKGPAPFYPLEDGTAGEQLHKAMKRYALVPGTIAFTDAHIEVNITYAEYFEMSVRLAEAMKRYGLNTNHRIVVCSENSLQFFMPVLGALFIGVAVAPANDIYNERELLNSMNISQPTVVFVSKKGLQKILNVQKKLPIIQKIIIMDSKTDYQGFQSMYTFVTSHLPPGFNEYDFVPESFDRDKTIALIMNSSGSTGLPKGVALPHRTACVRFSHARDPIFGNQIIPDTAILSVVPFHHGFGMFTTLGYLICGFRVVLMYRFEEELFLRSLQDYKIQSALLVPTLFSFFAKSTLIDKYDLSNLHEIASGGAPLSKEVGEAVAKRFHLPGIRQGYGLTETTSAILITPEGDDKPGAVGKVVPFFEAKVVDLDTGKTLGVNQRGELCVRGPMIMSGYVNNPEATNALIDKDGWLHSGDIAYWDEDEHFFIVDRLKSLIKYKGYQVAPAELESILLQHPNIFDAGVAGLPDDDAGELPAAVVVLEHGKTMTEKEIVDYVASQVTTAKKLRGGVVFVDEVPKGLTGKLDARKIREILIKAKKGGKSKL
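Purified P. pyralis luciferase, 10 nM final, with Km-level 10 uM D-luciferin and 10 uM ATP in 50 mM Tris acetate pH 7.5, 10 mM Mg acetate, 0.01% Tween-20, 0.05% BSA; 6-point qHTS titration about 60 µM downward; luminescence read.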
ELG1 genotox: genotoxicity induction in ELG1-luciferase HEK293T cells; HEK293T ELG1-luciferase reporter, luminescence, 16 h; 1.3% of 330,000 active; Potency, µM (series often up to 46 µM), for inactives: at the highest dose activity change, positive = activation, most hits filed as activators; also: % of control where 0% means no effect; nearly all actives have a fitted effect of over 60% in size
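HEK293T cells expressing luciferase-tagged ELG1 were treated with compound or DMSO for 16 hr at 37°C. Luciferase activity was then read after 30 min with ONE-Glo at room temperature; rising signal flags genetic stress.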
ELG1 repair inh: inhibitors of ELG1-dependent DNA repair in HEK293T cells; HEK293T ELG1-luciferase reporter, luminescence, 16 h; DNA damage induced by 5-fluorouridine; Potency, µM (top dose mostly 46.1 µM), for inactives: at the top dose activity change, negative = inhibition, usual class: inhibitors; 2.3% of 330,000 active; AID 504467; also: % is scaled to controls: 0 for no effect and ±100 for the full control effect; nearly all actives have a fitted effect of over 55% in size
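Quantitative HTS, concentration-response format. 2,000 cells/well co-treated with 5-fluorouridine and compound, 16 hr in 5% CO2 at 37 °C; ONE-Glo luminescence read after 30 min.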
Active calls of the source: *. Calls follow the shape of the dose curve; as a rule, active = well fitted curve in the direction sought with a large enough effect; inconclusive = small, poorly fitted or top-dose-only effect, or another doubt; inactive = no such curve, though single readings can be large; an effect the other way counts as inactive or inconclusive. Potency is read from the fitted curve at half-maximal effect.

`Clc1ccc(CSc2nc3ccncc3[nH]2)cc1` gave SMN2 splice up 11.2µM*, Rab9 prom act 0.708µM*, NPC1 prom act 0.631µM*, FLuc counter 4.78µM*, ELG1 genotox 2.91µM* and ELG1 repair inh inconclusive.
COc1ccc(Cl)cc1-n1nnc(-c2nsc(NC(=O)c3ccccc3Cl)n2)c1C was read as SMN2 splice up 3.8% and FLuc counter inconclusive.
For O=C(/C=C/c1ccc2c(c1)OCCO2)c1ccccc1 the results were Rab9 prom act 1µM*, NPC1 prom act 2.82µM*, FLuc counter 0.477µM*, ELG1 genotox inconclusive and ELG1 repair inh inconclusive.
For CCOC(=O)NC(=O)COC(=O)CCCSc1nc2ccccc2s1 the results were SMN2 splice up -6.5%, Rab9 prom act -3.7%, NPC1 prom act -3.8%, FLuc counter inconclusive, ELG1 genotox 1.6% and ELG1 repair inh 1.0%.
`COc1ccc(NC(=O)Nc2cccc3c2O[C@H](CN(C)S(=O)(=O)c2ccc(OC)cc2)[C@@H](C)CN([C@H](C)CO)C3=O)cc1` gave ELG1 genotox -6.4% and ELG1 repair inh 20.6µM*.
Screening CC(=O)Nc1sc(N/N=C/c2ccccc2)nc1-c1ccc(C)cc1 returned Rab9 prom act -2.0%, NPC1 prom act -1.4%, FLuc counter 8.49µM*, ELG1 genotox 4.5% and ELG1 repair inh inconclusive.
For Cc1c(/C(O)=C2\C(=O)C(=O)N(CCN(C)C)C2c2ccco2)cnn1-c1ccccc1 (stereo not drawn) the results were SMN2 splice up -4.6%, Rab9 prom act inconclusive, NPC1 prom act inconclusive, FLuc counter 26.9µM*, ELG1 genotox 9.2µM* and ELG1 repair inh inconclusive.
O=C(NN=C1CCCC1)c1n[nH]c2c1CCC2 was read as Rab9 prom act 24.3%, NPC1 prom act 13.3%, FLuc counter inconclusive, ELG1 genotox inconclusive and ELG1 repair inh inconclusive.
Cc1ccc(NC(=O)Nc2cccc(C)n2)c(C)c1 was read as Rab9 prom act inconclusive, NPC1 prom act 21.5%, FLuc counter inconclusive, ELG1 genotox inconclusive and ELG1 repair inh inconclusive.
For Fc1ccc(-c2noc3ncnc(NCCCN4CCN(c5ccccc5)CC4)c23)cc1 the results were FLuc counter -6.1%.
Screening CCN(CC)CCNC(=O)c1cc2c(-c3cccc(OC)c3)nn(C)c2s1 returned SMN2 splice up -68.7%, Rab9 prom act -10.4%, NPC1 prom act 1.3%, FLuc counter 2.8%, ELG1 genotox 5.3% and ELG1 repair inh inconclusive.
COc1cc2sc(NC(=O)c3ccco3)nc2cc1Cl was read as Rab9 prom act 0.562µM*, NPC1 prom act 0.708µM*, FLuc counter inconclusive, ELG1 genotox 2.31µM* and ELG1 repair inh inconclusive.
Cn1cnnc1SCC(=O)Nc1cc(S(=O)(=O)N2CCCCCC2)ccc1Cl was read as SMN2 splice up 4.8%, Rab9 prom act 2.1%, NPC1 prom act -5.4%, FLuc counter -3.3%, ELG1 genotox -0.5% and ELG1 repair inh -3.8%.
`CCC(C)c1ccc(OCc2ccc(C(=O)O)o2)cc1` (stereo not drawn) gave Rab9 prom act inconclusive, NPC1 prom act inconclusive, FLuc counter 3.01µM*, ELG1 genotox 0.411µM* and ELG1 repair inh inconclusive.
`Cc1ccc(CC(=O)O/N=C(\N)c2cccc([N+](=O)[O-])c2)cc1` gave SMN2 splice up -14.2%, Rab9 prom act 2.3%, NPC1 prom act -2.8%, FLuc counter inconclusive, ELG1 genotox 0.3% and ELG1 repair inh 14.7%.
`Cc1ccn2cc(C(=O)NCc3ccco3)nc2c1` gave SMN2 splice up 15.1%, Rab9 prom act 13.7%, NPC1 prom act 6.5%, FLuc counter -12.0%, ELG1 genotox 11.3% and ELG1 repair inh inconclusive.
CCc1ccc(C(=O)c2cn(CC(=O)Nc3cccc(C)c3C)c3nc(C)ccc3c2=O)cc1 was read as FLuc counter -4.9%.
Screening O=c1[nH]c(C2CCN(S(=O)(=O)c3ccc(S(=O)(=O)NC4CC4)cc3)CC2)nc2c1nnn2Cc1cccc(F)c1 returned Rab9 prom act 0.0%, NPC1 prom act -0.8%, FLuc counter 1.2%, ELG1 genotox -0.8% and ELG1 repair inh 13µM*.
`COc1ccccc1CNC(=O)CSc1nc2nc(C)c(Cc3ccccc3C)c(C)n2n1` gave SMN2 splice up -25.2% and FLuc counter -1.8%.
CC(=O)c1ccc(S(=O)(=O)N2CCN(C)CC2)cc1 was read as Rab9 prom act -15.1%, NPC1 prom act -1.3%, FLuc counter -0.8%, ELG1 genotox 3.2% and ELG1 repair inh -2.9%.
For O=C1/C(=C\c2ccc(Br)o2)Cc2ccccc21 the results were SMN2 splice up -24.8%, Rab9 prom act 1.8%, NPC1 prom act 0.2%, FLuc counter 15.1µM*, ELG1 genotox inconclusive and ELG1 repair inh inconclusive.
`O=C(c1ccco1)N1CCN(C(=O)c2ccc(COc3ccc4c(c3)CCC4)o2)CC1` gave SMN2 splice up 14.1%, Rab9 prom act inconclusive, NPC1 prom act 18.6%, FLuc counter inconclusive, ELG1 genotox -6.7% and ELG1 repair inh inconclusive.
`O=C(CSc1nc(-c2ccccc2)nc2c1Cc1ccccc1O2)Nc1ccc(C(=O)O)cc1` gave SMN2 splice up -14.8%, Rab9 prom act 6.5%, NPC1 prom act 4.3%, FLuc counter 7.57µM*, ELG1 genotox 0.3% and ELG1 repair inh -8.5%.
`COc1ccc(OC)c(-c2csc(NC(=O)c3ccc(OCC4CCCO4)cc3)n2)c1` (stereo not drawn) gave SMN2 splice up -25.3%, Rab9 prom act -25.2%, NPC1 prom act -3.9%, FLuc counter 1.51µM*, ELG1 genotox -4.2% and ELG1 repair inh 6.51µM*.
`Cc1ccc(S(=O)(=O)c2cn(CC(=O)Nc3ccc4c(c3)OCO4)c3ccccc3c2=O)cc1C` gave SMN2 splice up 3.7% and FLuc counter -7.9%.
COc1ccc(/C(C)=N/Nc2nc3ccccc3n3cnnc23)cc1OC was read as Rab9 prom act 9.1%, NPC1 prom act 3.8%, FLuc counter 10.7µM*, ELG1 genotox -0.9% and ELG1 repair inh inconclusive.
For CCCn1c(-c2ccc(F)cc2)nc2c(NCC3CCN(C)CC3)nc(C)nc21 the results were SMN2 splice up -10.8%.
`COc1ccc(NC(=O)Nc2cccc3c2O[C@H](CN(C)S(=O)(=O)c2ccccc2)[C@@H](C)CN([C@H](C)CO)C3=O)cc1` gave ELG1 genotox -0.1% and ELG1 repair inh -17.1%.

Compound activity from PubChem BioAssay.
